# Experiments:
# Test in all cases: DAPPL (digital affinity profiling via proximity ligation, sequencing); 10 mM Tris-HCl pH 7.5, 50 mM NaCl, 1 mM DTT, 4% glycerol, room temperature, 30 min; GST-TFs on glutathione beads, 16-mer random dsDNA library, 0.1% formaldehyde crosslink after washing; high values mean tight binding
# Details in all cases: protein: recombinant; tags: N-terminal GST; dsDNA, one strand shown
# ELK1 = biological target: T1, ELK1 (Homo sapiens, UniProt P19419 1-428)
# T1 sequence: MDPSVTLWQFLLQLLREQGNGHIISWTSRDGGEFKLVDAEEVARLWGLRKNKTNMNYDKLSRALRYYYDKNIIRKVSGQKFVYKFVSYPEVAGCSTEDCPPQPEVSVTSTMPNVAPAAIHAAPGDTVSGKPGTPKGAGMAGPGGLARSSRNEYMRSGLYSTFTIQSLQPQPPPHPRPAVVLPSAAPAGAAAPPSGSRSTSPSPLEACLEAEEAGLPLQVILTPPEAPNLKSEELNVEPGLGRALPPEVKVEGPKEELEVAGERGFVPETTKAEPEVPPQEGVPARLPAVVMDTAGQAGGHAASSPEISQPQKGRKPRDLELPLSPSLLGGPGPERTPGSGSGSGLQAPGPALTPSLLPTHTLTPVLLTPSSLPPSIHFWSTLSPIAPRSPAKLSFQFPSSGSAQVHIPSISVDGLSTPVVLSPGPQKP
# Outline: (§1)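 Pools were built from human transcription factors expressed in yeast as GST fusions, captured on glutathione beads and DNA-barcoded, along with a tag-only sample. Incubation with 200 nmole of a 16-mer random double-stranded DNA library lasted 30 min at room temperature in Tris/NaCl/DTT/glycerol buffer, and was followed by washing, 0.1% formaldehyde crosslinking, proximity ligation, PCR amplification and Illumina NextSeq500 sequencing. Binding signal is the quotient of each hexamer's read frequency for a factor and its frequency for the tag-only sample.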
# ELF1 = ELF1 (Homo sapiens, UniProt P32519 1-619)
# Chain of ELF1 (P32519 whole entry): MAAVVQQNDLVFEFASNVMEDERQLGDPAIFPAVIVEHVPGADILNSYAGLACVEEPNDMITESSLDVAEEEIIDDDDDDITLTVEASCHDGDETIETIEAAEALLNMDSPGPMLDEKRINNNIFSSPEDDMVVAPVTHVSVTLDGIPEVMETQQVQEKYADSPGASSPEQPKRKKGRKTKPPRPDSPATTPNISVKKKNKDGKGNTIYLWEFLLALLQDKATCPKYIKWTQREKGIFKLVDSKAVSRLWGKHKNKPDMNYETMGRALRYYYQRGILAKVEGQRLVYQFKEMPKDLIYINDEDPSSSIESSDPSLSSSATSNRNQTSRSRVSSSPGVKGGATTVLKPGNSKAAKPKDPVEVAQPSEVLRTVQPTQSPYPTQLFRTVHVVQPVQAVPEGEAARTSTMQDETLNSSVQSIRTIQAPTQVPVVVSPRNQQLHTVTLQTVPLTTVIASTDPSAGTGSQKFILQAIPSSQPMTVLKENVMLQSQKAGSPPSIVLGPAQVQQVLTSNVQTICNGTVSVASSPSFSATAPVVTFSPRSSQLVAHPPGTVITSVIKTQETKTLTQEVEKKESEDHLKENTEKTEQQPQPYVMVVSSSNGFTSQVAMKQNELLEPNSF
# Outline: as §1
# EHF = biological target: T2, EHF (Homo sapiens, UniProt Q9NZC4 1-300)
# T2 sequence: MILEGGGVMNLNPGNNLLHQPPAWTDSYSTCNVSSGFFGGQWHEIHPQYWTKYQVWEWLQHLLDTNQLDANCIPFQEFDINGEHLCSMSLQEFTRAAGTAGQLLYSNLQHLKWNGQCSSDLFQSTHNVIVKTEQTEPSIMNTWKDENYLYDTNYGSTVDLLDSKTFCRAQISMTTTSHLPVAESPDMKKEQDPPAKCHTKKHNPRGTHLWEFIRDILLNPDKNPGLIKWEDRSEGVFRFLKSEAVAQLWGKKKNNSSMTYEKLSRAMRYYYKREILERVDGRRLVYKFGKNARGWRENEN
# Outline: as §1
# SPIC = biological target: T3, SPIC (Homo sapiens, UniProt Q8N5J4 1-248)
# T3 sequence: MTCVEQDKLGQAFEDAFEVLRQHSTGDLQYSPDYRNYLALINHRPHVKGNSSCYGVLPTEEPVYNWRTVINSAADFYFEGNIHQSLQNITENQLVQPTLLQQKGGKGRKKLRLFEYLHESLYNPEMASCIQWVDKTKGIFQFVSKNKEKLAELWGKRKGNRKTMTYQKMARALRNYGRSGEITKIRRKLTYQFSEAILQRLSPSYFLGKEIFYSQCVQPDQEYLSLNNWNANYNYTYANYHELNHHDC
# Outline: as §1
# ELK4 = biological target: T4, ELK4 (Homo sapiens, UniProt P28324-2 1-405)
# T4 sequence: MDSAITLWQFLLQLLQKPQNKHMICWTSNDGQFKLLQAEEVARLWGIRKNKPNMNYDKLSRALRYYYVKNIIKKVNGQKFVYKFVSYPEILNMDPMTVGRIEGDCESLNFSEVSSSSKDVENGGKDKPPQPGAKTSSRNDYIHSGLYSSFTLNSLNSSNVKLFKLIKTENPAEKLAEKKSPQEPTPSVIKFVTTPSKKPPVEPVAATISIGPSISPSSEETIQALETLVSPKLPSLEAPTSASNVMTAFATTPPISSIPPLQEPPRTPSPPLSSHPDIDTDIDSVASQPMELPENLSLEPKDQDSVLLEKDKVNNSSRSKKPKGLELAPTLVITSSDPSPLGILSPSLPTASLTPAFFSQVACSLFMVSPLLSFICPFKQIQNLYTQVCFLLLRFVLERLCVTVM
# Outline: as §1
# ETV2 = biological target: T5, ETV2 (Homo sapiens, UniProt O00321 1-342)
# T5 sequence: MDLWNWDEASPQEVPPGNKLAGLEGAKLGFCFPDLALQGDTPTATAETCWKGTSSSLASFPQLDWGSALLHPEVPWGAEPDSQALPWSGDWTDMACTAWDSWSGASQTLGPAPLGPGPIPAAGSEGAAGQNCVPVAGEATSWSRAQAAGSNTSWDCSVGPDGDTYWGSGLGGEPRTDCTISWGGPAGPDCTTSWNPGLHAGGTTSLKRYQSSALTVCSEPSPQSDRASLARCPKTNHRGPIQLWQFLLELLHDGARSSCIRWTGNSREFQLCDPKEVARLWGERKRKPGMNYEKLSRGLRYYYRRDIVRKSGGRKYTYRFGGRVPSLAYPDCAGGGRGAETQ
# Outline: as §1
# ELF3 = biological target: T6, ELF3 (Homo sapiens, UniProt P78545 1-371)
# T6 sequence: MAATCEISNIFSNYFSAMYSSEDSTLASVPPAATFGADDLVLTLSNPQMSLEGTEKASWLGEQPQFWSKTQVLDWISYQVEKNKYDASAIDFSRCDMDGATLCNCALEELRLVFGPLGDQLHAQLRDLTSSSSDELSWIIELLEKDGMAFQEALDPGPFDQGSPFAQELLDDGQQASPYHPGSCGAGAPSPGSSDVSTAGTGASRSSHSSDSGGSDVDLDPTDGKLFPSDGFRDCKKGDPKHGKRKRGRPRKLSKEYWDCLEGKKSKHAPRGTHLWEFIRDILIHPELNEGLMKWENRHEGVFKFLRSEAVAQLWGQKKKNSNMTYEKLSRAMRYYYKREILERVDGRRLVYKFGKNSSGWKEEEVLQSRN
# Outline: as §1
# ETV1 = ETV1 (Homo sapiens, UniProt P50549 1-477)
# Chain of ETV1 (P50549 whole entry): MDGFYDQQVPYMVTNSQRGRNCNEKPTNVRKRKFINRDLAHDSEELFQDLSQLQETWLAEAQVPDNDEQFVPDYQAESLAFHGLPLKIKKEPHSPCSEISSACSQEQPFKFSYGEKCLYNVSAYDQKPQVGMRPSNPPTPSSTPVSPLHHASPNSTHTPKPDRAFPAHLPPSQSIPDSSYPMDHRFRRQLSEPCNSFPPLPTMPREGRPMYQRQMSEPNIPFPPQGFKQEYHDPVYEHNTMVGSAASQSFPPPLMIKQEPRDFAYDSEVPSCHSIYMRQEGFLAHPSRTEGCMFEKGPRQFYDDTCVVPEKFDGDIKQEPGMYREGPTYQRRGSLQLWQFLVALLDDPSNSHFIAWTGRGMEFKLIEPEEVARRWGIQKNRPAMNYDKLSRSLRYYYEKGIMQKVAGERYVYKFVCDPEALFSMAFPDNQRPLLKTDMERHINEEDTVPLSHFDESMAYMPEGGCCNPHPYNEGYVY
# Outline: as §1
# ERF = biological target: T7, ERF (Homo sapiens, UniProt P50548 1-548)
# T7 sequence: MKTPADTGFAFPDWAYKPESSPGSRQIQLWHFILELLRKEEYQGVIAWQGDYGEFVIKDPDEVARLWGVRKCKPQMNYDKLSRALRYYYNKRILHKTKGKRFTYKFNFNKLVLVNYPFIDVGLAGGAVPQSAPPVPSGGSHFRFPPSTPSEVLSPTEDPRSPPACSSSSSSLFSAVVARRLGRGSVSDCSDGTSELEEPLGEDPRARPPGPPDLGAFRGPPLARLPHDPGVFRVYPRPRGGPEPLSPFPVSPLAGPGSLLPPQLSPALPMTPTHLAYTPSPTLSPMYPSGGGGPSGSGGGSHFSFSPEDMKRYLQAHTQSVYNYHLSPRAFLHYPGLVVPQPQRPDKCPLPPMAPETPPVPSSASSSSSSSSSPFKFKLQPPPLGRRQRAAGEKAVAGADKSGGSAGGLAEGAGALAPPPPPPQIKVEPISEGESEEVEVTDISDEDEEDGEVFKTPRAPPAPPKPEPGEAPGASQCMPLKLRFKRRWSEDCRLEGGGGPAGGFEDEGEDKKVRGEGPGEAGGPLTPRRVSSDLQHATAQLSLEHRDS
# Outline: as §1
# SPDEF = biological target: T8, SPDEF (Homo sapiens, UniProt O95238 1-335)
# T8 sequence: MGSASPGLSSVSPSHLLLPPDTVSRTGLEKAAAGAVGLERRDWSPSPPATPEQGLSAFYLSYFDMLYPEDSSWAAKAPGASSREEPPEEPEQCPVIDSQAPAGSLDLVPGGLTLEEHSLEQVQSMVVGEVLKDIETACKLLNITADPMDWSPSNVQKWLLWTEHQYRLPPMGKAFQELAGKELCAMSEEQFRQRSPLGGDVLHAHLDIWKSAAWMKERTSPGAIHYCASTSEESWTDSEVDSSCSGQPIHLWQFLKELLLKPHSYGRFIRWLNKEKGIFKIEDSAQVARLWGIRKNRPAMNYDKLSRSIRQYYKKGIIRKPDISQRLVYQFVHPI
# Outline: as §1
# ELF5 = biological target: T9, ELF5 (Homo sapiens, UniProt Q9UKW6-2 1-255)
# T9 sequence: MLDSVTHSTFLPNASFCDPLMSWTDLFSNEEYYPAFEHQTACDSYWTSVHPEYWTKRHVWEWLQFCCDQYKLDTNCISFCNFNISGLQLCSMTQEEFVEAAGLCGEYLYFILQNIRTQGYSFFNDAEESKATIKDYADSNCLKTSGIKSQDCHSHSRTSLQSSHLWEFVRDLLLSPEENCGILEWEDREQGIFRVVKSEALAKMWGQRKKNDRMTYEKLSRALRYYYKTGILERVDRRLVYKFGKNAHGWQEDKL
# Outline: as §1
sequence,measurement,setting,value
ATCACG,binding signal,ELK1,"1.04 fold enrichment (6-mer frequency, TF over GST control)"
same,binding signal,ELF1,"1.03 fold enrichment (6-mer frequency, TF over GST control)"
same,binding signal,EHF,"1.08 fold enrichment (6-mer frequency, TF over GST control)"
same,binding signal,SPIC,"1.04 fold enrichment (6-mer frequency, TF over GST control)"
same,binding signal,ELK4,"1 fold enrichment (6-mer frequency, TF over GST control)"
same,binding signal,ETV2,"1.07 fold enrichment (6-mer frequency, TF over GST control)"
same,binding signal,ELF3,"1.01 fold enrichment (6-mer frequency, TF over GST control)"
same,binding signal,ETV1,"1.02 fold enrichment (6-mer frequency, TF over GST control)"
same,binding signal,ERF,"1.07 fold enrichment (6-mer frequency, TF over GST control)"
same,binding signal,SPDEF,"1.07 fold enrichment (6-mer frequency, TF over GST control)"
same,binding signal,ELF5,"1.02 fold enrichment (6-mer frequency, TF over GST control)"

# Source: PMC7862700, “An all-to-all approach to the identification of sequence-specific readers for epigenetic DNA modifications on cytosine”
